These entries were drawn from the full list.
aSyn 5UTR act: Activators via SNCA 5'UTR binding, MLPCN | alpha-synuclein 5'UTR reporter, activators screen | activity score, % (tested at 7.5 µM), hits read low | AID 1814, 2009 | 7.1% of 300,000 active; in the data active means activity score below about -60%
* = called active by the depositor; ! = a repeat was not active.

SMILES | aSyn 5UTR act
O=C1NCCN/C1=C\C(=O)c1ccc(Cl)cc1 | -109*
Cc1cccc(N=c2oc3cc(O)ccc3cc2C(N)=O)c1 | -77*
COc1ccc(OCc2cc(C(=O)N(C)CC3CCCCO3)no2)c(Cl)c1 (stereo unspecified) | -71*
CC(=O)Nc1nc(-c2ccc(Cl)cc2)ns1 | -206*
CC(C)c1ccc(NC(=O)COc2ccc(F)cc2C(=O)c2cnn(-c3ccccc3)c2)cc1 | -115*
Cc1csc(NC(=O)c2cccnc2Cl)n1 | -76*
COc1ccc(NC(=O)c2[nH]c(C)c(C(C)=O)c2C)cc1 | -193*
CCC(C)(C)c1ccc(Oc2cccc(C(=O)O)c2)cc1 | -95*
O=C(CCc1nnc(CCCc2ccccc2)o1)NCCCC1CCCC1 | -116*
CC(Oc1ccc(Br)cc1Cl)C(=O)Nc1ccncc1 (stereo unspecified) | -84*
COc1cccc(-c2cc(=O)c3cc(NC(=O)c4ccc(Cl)cc4)ccc3[nH]2)c1 | -68*
Cc1ccc(NC(=O)c2ccc3nc[nH]c3c2)c(O)c1 | -99*
COc1cccc(NC(=O)C(=O)N/N=C(\C)CC(=O)Nc2ccc(NC(C)=O)cc2)c1 | -196*
CCOC(=O)c1c(NC(=O)/C=C/c2ccc(C)o2)sc(C)c1C | -108*
CC(/C=N/NC(=O)c1cccs1)=C\c1ccco1 | -176*
O=C(/C=C/c1ccccc1)NC(=S)NNC(=O)c1cnccn1 | 87
O=C(CSc1nnc(COc2ccc(Cl)cc2)o1)N1c2ccccc2CCc2ccccc21 | 60
Cc1ccc(SC(C)c2nc(-c3ccccc3)no2)cc1 (stereo unspecified) | -98*
CN(C)c1ccnc2sc(C(=O)c3ccc(Br)cc3)c(N)c12 | -85*
COc1ccccc1/C=C/C(=O)NC(=S)Nc1ccccn1 | -126*
CC(C)CC(=O)Nc1ccc2c(c1)oc1ccccc12 | -227*
Clc1cccc(Cl)c1COn1nnc2ccccc21 | -149*
O=C(COC(=O)c1ccccn1)Nc1nc(-c2ccccc2)cs1 | -80*
Brc1ccc(-c2nc(-c3ccncc3)no2)cc1 | -184*
COc1ccc(O)c(C(=O)C2c3ccccc3C(=O)N2c2ccc(C)cc2)c1 (stereo unspecified) | -116*
SMILES | aSyn 5UTR act
CC1CCCCN1C(=O)CSc1ccc(-c2ccc(F)cc2)nn1 (stereo unspecified) | -76*
O=C(/C=C/c1ccc(OCCCF)cc1)Nc1ccnc(-c2ccncc2)n1 | -209*
CC(O)CNc1nc2sc3c(c2c(=O)n1CCc1ccccc1)CCCCC3 (stereo unspecified) | -72*
Cc1ccc2c(c1)COc1c3ccc(C(=O)NC(C)C)cc3nn1-2 | -204*
CCOC(=O)c1cnn(-c2ncnc3sc4c(c23)CCC4)c1N | -75*
CN(C)/C=N/c1nc(-c2ccc3ccccc3c2)cs1 | -145*
Cc1ccsc1/C=C1\CCc2ccccc2C1=O | -165*
COc1ccc(/C=C2\CC/C(=C\c3ccc(OC)c(OC)c3)C2=O)cc1OC | -74*
CSc1ccccc1OCc1cc(C(=O)N(C)CC2COCCO2)no1 (stereo unspecified) | -83*
O=C(CC(Nc1ccccc1Cl)C(=O)OCC(=O)c1cccs1)c1ccccc1 (stereo unspecified) | -119*
Cc1c(NC(=O)/C(C#N)=C/c2ccc(-c3ccccc3Cl)o2)c(=O)n(-c2ccccc2)n1C | 56
CC1CCC(NC(=O)c2ccc(NC(=O)c3ccc(=O)[nH]c3)cc2)CC1 (stereo unspecified) | -68*
CC(C)c1nc2oc3ccccc3c(=O)c2c(=O)n1-c1ccccc1 | -325*
O=C(c1ccc(Cl)c([N+](=O)[O-])c1)N(c1ccccn1)c1ccccn1 | -98*
C/C(CC(=O)Nc1ccc(OCc2ccccc2)cc1)=N\NC(=O)C(=O)Nc1ccc(C)c(Cl)c1 | -69*
CC(C)(C)c1ccc(NC(=S)NCc2cccs2)cc1 | -98*
Cc1ccc(-c2csc3nc(-c4ccncc4)[nH]c(=O)c23)cc1 | -86*
COc1ccccc1NC(=O)N(Cc1ccco1)Cc1cc2ccc(C)c(C)c2[nH]c1=O | 51
O=C(O)CSCC(=O)Nc1ccc(C2CCCCC2)cc1 | 108
NC(=O)C1CCN(Cc2ccc(OCc3ccccc3)cc2)CC1 | -95*
CCCOc1ccc2cc(-c3ccccn3)c(=O)oc2c1 | 77
O=S(=O)(/N=C(/Nc1ccccn1)c1ccc(Cl)cc1)c1ccc(Cl)cc1 | -91*
CC(C)(C)c1ccc(OCCn2ccccc2=O)cc1 | -154*
O=C(NCc1ccccn1)C(=O)Nc1ccccc1 | -150*
Cc1cccc(/C(N)=N/OC(=O)CCc2ccccc2)c1 | -157*
SMILES | aSyn 5UTR act
Cc1ccc(OCC(=O)Nc2cccc(C)n2)c(C)c1 | -137*
O=c1[nH]c(N/N=C/c2ccccc2)nc2ccccc12 | -212*
CC(C)(C)c1ccc(-c2noc(-c3ccno3)n2)cc1 | -120*
COc1ccc(-c2cn3cc(C(F)(F)F)cc(Cl)c3n2)cc1 | -197*
O=C(NC1CCCCCC1)c1c(O)c2ccccc2[nH]c1=O | -132*
On1c(-c2ccccc2)nc2ccc(Cl)cc21 | -149*
CN(C)/C=C/C(=O)c1cnc(-c2ccc(Cl)cc2)s1 | -90*
COc1ccc(/C=C\C(=O)Oc2cccc(/C=N/NC(=O)Cc3ccc(OC)c(OC)c3)c2)cc1 | -87*
O=C(Nc1ccncc1)c1cc(-c2cccc(Br)c2)nc2ccccc12 | 57
CC(=O)Nc1cccc(NC(=O)c2oc3ccccc3c2C)c1 | -272*
Cc1ccc(N/N=C/c2ccc(N3CCOCC3)cc2)cc1C | -96*
N#CC1=C(N)Oc2cc(N)ccc2C1c1cccc(Br)c1 (stereo unspecified) | 119
CCOC(=O)c1sc(NC(=O)c2cccs2)cc1C | -88*
Cc1cc(NC(=O)c2ccc(F)cc2)no1 | -79*
CCOC(=O)c1sc(NC(=O)c2ccc3ncsc3c2)nc1C | -89*
CC(C)CCSc1nc(N2CCOCC2)c2c(c1C#N)CC(C)(C)OC2 | 58
Cc1ccsc1C(=O)OCc1csc(-c2ccccc2)n1 | -99*
CCN(CC(=O)c1c(N)n(C)c(=O)n(C)c1=O)c1cccc2ccccc12 | -72*
CCCCCc1ccc(-c2ccc(/C=C/C(=O)O)cc2)nc1 | 79
Cc1occc1C(=O)Nc1cc(C(C)(C)C)on1 | -101*
Cc1ccc(COc2ccc(/C=N/O)cc2)cc1 | -131*
CC(=O)N1N=C(c2ccc(C)cc2)OC1c1ccc(C(C)C)cc1 (stereo unspecified) | -182*
O=C(Nc1ccc2oc(-c3ccc(F)cc3)nc2c1)c1ccccc1F | -113*
CCCCOc1ncnc2c1[nH]c1ccccc12 | -81*
Cc1ccc(NC(=O)c2cc(C)n(-c3cccc(C)c3)c2C)cc1 | -62*
SMILES | aSyn 5UTR act
C/C(CC(=O)Nc1ccc(F)cc1F)=N\NC(=O)C(=O)N1CCCCC1 | -68*
Cc1cc(O)c(NC(=O)c2ccco2)cc1C | -98*
O=C(NC(=S)Nc1cc(Cl)ccc1O)c1cccc(Br)c1 | -81*
CCOC(=O)c1ccc(-c2ccc(/C=N/NC(=O)Cc3nnc(N)s3)o2)cc1 | -83*
O=C(Nc1ccc(Cl)cc1Cl)c1csc(-c2cccnc2)n1 | -72*
Cc1ccc(-c2ccnc3c(Cl)c(C)nn23)cc1 | 69
CC(=O)Nc1cccc(NC(=O)C(=O)c2cn(CC(=O)N3CCCCC3)c3ccccc23)c1 | -121*
N=c1oc2cc(O)ccc2cc1C(=O)Nc1ccc(Cl)cc1 | -126*
COc1cc(NC2CCCCC2O)c2nc(-c3ccc(Cl)cc3)ccc2c1 (stereo unspecified) | -94*
O=C(CSc1nc2ccccc2o1)NCc1ccc2c(c1)OCO2 | -79*
COc1cc(/C(C)=N/NC(=O)CSc2nncn2C)ccc1OCc1ccccc1Cl | -83*
COc1cc(/C=C/c2noc(-c3ccccc3O)n2)cc(OC)c1OC | -146*
Cc1ccc(/C(N)=N/OC(=O)CCc2ccccc2)cc1 | -129*
O=C(c1ccc([N+](=O)[O-])o1)N1CCc2ccccc2C1 | -103*
c1ccc(CNc2nc3ccccc3[nH]2)cc1 | -79*
Cc1sc(NC(=O)CS(=O)(=O)c2ccccc2)c(C#N)c1C | -87*
CN(C)/N=C/c1ccc(OS(=O)(=O)c2ccccc2)cc1 | -157*
